# In publication PMC7862700, “An all-to-all approach to the identification of sequence-specific readers for epigenetic DNA modifications on cytosine”:
# Tests used:
# Assay in all cases: DAPPL (digital affinity profiling via proximity ligation, sequencing); 10 mM Tris-HCl pH 7.5, 50 mM NaCl, 1 mM DTT, 4% glycerol, room temperature, 30 min; GST-TFs on glutathione beads, 16-mer random dsDNA library, 0.1% formaldehyde crosslink after washing; high values mean tight binding
# FLI1 = target: T1, FLI1 (Homo sapiens, UniProt Q01543 1-452); conditions: protein: recombinant; tags: N-terminal GST; dsDNA, one strand shown
# T1 sequence: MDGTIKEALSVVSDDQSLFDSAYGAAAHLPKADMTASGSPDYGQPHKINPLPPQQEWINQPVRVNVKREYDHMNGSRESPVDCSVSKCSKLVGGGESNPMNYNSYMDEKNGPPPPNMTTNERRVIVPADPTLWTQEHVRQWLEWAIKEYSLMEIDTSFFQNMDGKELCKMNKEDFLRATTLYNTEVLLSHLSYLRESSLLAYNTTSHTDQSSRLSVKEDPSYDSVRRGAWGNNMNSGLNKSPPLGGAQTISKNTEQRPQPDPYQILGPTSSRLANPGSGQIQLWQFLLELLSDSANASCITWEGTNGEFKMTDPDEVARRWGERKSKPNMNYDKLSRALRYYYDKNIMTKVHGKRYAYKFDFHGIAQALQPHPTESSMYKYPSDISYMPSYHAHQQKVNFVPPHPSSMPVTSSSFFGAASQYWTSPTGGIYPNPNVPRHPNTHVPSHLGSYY
# Method in brief: (§1)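 A tag-only sample was pooled with DNA-barcoded human transcription factors that had been expressed in yeast as GST fusions and captured on glutathione beads. The pools were incubated for 30 min at room temperature with 200 nmole of a random double-stranded 16-mer DNA library in Tris/NaCl/DTT/glycerol buffer, then washed, crosslinked with 0.1% formaldehyde, proximity-ligated (BsaI/T4 ligase, 1 h, 37 °C), PCR-amplified and sequenced on an Illumina NextSeq500. Binding signal is each hexamer's read frequency for a factor divided by its frequency for the tag-only sample.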
# ELK1 = target: T2, ELK1 (Homo sapiens, UniProt P19419 1-428); conditions: protein: recombinant; tags: N-terminal GST; dsDNA, one strand shown
# T2 sequence: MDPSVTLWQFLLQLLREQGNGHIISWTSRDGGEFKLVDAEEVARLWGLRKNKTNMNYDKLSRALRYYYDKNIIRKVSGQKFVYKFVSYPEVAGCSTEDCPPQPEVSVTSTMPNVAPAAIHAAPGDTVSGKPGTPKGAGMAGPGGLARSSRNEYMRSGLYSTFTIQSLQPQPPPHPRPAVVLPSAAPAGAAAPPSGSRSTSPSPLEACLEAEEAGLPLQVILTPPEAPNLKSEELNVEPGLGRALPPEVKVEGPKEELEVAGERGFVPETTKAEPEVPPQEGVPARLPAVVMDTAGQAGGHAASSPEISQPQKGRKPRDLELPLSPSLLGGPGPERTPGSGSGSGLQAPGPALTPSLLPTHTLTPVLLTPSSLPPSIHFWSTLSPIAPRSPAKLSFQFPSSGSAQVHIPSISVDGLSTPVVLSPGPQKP
# Method in brief: as §1
# GABPA = target: T3, GABPA (Homo sapiens, UniProt Q06546 1-454); conditions: protein: recombinant; tags: N-terminal GST; dsDNA, one strand shown
# T3 sequence: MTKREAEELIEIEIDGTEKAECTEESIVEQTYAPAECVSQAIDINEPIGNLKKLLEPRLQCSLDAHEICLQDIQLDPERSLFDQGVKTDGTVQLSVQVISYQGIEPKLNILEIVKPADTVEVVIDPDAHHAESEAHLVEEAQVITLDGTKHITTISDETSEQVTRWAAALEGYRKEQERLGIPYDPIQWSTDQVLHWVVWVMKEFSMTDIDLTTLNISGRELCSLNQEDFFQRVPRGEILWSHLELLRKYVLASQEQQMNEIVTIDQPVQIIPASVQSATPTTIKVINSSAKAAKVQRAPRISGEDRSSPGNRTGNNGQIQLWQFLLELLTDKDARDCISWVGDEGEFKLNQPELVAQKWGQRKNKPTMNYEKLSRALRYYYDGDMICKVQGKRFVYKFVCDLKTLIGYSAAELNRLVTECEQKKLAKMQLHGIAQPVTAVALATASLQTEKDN
# Method in brief: as §1
# ERG = target: T4, ERG (Homo sapiens, UniProt P11308 1-479); conditions: protein: recombinant; tags: N-terminal GST; dsDNA, one strand shown
# T4 sequence: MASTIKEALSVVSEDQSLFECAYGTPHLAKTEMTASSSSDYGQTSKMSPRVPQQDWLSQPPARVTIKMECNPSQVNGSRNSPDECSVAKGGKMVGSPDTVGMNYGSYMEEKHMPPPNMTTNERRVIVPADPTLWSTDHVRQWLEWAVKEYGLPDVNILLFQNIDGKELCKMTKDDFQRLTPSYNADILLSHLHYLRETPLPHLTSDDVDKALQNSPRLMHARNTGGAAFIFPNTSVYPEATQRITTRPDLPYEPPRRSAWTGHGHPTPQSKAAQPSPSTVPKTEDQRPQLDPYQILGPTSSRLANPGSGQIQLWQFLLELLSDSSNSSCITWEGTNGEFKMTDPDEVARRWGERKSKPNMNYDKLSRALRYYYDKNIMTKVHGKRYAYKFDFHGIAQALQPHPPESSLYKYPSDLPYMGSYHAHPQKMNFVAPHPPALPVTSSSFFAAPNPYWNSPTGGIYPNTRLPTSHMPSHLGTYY
# Method in brief: as §1
# ELF1 = ELF1 (Homo sapiens, UniProt P32519 1-619); conditions: protein: recombinant; tags: N-terminal GST; dsDNA, one strand shown
# Method in brief: as §1
# EHF = target: T5, EHF (Homo sapiens, UniProt Q9NZC4 1-300); conditions: protein: recombinant; tags: N-terminal GST; dsDNA, one strand shown
# T5 sequence: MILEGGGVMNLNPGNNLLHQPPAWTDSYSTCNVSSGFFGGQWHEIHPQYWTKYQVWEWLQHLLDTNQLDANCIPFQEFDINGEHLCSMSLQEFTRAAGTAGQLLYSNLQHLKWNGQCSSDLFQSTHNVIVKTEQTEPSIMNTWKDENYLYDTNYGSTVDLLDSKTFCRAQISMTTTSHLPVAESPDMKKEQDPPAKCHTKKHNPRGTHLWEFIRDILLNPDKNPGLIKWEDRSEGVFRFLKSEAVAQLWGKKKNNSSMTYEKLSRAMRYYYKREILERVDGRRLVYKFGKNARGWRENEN
# Method in brief: as §1
# SPI1 = SPI1 (Homo sapiens, UniProt P17947 1-270); conditions: protein: recombinant; tags: N-terminal GST; dsDNA, one strand shown
# Method in brief: as §1
# SPIB = SPIB (Homo sapiens, UniProt Q01892 1-262); conditions: protein: recombinant; tags: N-terminal GST; dsDNA, one strand shown
# Method in brief: as §1
# ELK3 = target: T6, ELK3 (Homo sapiens, UniProt P41970 1-407); conditions: protein: recombinant; tags: N-terminal GST; dsDNA, one strand shown
# T6 sequence: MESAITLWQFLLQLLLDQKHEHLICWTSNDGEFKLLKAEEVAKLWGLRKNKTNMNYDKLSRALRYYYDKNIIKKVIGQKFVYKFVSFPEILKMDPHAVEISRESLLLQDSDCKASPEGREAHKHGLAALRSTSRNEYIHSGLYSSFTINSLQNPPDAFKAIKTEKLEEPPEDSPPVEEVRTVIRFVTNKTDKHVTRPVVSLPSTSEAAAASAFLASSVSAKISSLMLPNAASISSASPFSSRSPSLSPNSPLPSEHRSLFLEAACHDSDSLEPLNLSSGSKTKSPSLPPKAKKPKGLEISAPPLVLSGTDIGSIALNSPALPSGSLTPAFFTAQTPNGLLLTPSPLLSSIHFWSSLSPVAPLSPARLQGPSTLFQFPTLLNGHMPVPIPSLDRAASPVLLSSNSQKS
# Method in brief: as §1
# FEV = target: T7, FEV (Homo sapiens, UniProt Q99581 1-238); conditions: protein: recombinant; tags: N-terminal GST; dsDNA, one strand shown
# T7 sequence: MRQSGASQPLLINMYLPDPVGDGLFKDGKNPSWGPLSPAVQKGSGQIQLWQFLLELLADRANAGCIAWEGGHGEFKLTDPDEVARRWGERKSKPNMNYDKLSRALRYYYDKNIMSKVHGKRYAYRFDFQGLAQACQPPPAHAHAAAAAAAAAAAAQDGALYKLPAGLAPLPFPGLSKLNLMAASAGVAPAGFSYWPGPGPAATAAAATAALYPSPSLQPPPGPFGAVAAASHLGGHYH
# Method in brief: as §1
# ETV5 = ETV5 (Homo sapiens, UniProt P41161 1-510); conditions: protein: recombinant; tags: N-terminal GST; dsDNA, one strand shown
# Method in brief: as §1
# HSF1 = HSF1 (Homo sapiens, UniProt Q00613 1-529); conditions: protein: recombinant; tags: N-terminal GST; chain copies: 3; dsDNA, one strand shown
# Method in brief: as §1
# SPIC = target: T8, SPIC (Homo sapiens, UniProt Q8N5J4 1-248); conditions: protein: recombinant; tags: N-terminal GST; dsDNA, one strand shown
# T8 sequence: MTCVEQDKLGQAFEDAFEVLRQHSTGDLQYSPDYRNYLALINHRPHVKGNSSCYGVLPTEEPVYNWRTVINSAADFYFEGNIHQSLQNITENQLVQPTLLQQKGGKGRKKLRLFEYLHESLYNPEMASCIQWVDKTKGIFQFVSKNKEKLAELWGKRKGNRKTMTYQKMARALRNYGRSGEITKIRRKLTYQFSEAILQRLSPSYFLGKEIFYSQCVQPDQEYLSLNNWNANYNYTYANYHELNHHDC
# Method in brief: as §1
# ELF4 = ELF4 (Homo sapiens, UniProt Q99607 1-663); conditions: protein: recombinant; tags: N-terminal GST; dsDNA, one strand shown
# Method in brief: as §1
# ELK4 = target: T9, ELK4 (Homo sapiens, UniProt P28324-2 1-405); conditions: protein: recombinant; tags: N-terminal GST; dsDNA, one strand shown
# T9 sequence: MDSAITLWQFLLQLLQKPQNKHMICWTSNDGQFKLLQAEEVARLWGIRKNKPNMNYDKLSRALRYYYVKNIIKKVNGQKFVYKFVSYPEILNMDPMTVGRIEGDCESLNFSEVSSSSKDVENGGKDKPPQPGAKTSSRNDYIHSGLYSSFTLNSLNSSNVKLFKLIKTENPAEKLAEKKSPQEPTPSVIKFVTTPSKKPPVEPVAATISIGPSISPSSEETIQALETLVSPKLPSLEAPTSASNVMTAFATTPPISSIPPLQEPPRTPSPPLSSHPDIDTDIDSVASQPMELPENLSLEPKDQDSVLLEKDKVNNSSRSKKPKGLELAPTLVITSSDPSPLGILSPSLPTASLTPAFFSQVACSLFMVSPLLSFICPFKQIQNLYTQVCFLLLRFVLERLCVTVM
# Method in brief: as §1
# ETV2 = target: T10, ETV2 (Homo sapiens, UniProt O00321 1-342); conditions: protein: recombinant; tags: N-terminal GST; dsDNA, one strand shown
# T10 sequence: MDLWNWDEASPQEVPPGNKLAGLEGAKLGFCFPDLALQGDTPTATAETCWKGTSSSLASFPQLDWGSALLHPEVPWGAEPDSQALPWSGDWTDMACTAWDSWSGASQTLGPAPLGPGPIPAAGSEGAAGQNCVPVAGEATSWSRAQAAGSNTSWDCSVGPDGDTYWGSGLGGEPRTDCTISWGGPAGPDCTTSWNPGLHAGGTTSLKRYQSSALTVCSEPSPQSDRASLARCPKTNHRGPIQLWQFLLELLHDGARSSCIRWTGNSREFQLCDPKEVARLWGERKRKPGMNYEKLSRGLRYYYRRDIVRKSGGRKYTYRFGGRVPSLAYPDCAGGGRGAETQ
# Method in brief: as §1
# ELF3 = target: T11, ELF3 (Homo sapiens, UniProt P78545 1-371); conditions: protein: recombinant; tags: N-terminal GST; dsDNA, one strand shown
# T11 sequence: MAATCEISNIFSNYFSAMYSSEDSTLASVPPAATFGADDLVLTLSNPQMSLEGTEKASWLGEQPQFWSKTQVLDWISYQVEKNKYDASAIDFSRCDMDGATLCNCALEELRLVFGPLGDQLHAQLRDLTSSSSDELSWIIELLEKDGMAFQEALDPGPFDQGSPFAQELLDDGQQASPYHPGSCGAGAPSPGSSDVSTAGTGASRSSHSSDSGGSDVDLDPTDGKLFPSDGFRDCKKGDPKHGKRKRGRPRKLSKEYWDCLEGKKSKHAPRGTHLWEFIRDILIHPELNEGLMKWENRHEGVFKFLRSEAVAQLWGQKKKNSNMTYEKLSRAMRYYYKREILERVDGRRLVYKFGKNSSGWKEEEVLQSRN
# Method in brief: as §1
# CRX = CRX (Homo sapiens, UniProt O43186 1-299); conditions: protein: recombinant; tags: N-terminal GST; dsDNA, one strand shown
# Method in brief: as §1
# ETV1 = ETV1 (Homo sapiens, UniProt P50549 1-477); conditions: protein: recombinant; tags: N-terminal GST; dsDNA, one strand shown
# Method in brief: as §1
# Chain of ELF1 (P32519 whole entry): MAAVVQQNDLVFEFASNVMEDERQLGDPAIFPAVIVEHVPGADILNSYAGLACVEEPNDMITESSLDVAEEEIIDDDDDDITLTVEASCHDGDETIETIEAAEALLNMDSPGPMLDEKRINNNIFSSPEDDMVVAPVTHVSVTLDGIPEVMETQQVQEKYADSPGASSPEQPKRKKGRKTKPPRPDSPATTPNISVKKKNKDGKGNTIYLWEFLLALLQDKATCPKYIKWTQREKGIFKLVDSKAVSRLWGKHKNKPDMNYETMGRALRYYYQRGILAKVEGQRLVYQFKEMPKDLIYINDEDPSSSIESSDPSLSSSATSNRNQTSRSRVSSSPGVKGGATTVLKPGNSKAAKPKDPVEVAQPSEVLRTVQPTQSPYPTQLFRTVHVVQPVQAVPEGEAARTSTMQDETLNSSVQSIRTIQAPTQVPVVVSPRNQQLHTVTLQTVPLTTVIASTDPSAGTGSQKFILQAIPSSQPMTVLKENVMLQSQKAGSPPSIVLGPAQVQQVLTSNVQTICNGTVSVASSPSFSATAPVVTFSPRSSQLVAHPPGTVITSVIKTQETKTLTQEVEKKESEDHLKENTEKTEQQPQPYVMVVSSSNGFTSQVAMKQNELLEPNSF
# Chain of ETV1 (P50549 whole entry): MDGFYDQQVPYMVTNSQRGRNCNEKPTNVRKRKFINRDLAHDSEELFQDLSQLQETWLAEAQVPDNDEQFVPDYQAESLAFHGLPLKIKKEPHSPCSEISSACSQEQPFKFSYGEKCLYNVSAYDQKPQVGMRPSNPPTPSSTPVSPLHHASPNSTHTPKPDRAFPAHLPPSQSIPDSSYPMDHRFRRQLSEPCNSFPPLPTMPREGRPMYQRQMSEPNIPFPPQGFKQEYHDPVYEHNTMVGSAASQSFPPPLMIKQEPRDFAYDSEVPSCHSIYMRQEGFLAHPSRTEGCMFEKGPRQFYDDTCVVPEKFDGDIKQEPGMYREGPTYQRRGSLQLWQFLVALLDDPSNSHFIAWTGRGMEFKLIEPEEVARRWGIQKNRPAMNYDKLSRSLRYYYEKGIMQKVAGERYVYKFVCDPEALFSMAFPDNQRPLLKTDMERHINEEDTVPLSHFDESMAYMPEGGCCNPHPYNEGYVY
# Chain of ETV5 (P41161 whole entry): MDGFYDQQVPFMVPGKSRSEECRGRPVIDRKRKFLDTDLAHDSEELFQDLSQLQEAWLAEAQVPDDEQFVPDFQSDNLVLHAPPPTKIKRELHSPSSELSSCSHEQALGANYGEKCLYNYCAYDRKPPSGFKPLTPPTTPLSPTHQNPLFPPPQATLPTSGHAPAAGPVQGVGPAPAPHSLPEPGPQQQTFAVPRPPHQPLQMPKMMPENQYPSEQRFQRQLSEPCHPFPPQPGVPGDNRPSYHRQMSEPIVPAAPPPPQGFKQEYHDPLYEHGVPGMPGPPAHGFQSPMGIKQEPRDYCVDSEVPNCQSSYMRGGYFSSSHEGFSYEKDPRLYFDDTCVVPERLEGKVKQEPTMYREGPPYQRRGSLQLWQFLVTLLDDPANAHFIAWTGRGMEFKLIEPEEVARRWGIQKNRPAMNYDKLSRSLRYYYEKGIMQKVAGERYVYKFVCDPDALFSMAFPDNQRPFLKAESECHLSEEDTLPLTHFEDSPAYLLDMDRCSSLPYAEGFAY
# Chain of HSF1 (Q00613 whole entry): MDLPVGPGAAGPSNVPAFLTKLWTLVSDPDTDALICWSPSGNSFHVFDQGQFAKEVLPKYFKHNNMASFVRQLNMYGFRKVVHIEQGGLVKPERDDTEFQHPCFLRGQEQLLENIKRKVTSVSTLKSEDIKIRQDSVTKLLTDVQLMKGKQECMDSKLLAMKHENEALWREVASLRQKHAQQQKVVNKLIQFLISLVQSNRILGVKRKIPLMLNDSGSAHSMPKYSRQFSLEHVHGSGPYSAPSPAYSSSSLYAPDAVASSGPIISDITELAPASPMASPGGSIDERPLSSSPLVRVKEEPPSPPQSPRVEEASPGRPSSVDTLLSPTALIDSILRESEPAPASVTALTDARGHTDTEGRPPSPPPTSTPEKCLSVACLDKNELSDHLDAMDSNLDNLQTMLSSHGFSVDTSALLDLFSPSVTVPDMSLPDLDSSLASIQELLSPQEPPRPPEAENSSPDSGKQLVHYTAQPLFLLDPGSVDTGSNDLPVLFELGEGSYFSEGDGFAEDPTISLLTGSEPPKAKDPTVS
# Chain of SPIB (Q01892 whole entry): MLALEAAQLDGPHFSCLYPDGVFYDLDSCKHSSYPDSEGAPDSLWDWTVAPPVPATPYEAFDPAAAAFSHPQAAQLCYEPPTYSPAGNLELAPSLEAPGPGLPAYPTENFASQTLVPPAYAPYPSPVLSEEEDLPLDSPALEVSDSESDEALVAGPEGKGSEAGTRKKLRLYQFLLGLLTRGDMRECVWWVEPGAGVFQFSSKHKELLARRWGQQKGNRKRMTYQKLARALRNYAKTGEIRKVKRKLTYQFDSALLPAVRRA
# Chain of CRX (O43186 whole entry): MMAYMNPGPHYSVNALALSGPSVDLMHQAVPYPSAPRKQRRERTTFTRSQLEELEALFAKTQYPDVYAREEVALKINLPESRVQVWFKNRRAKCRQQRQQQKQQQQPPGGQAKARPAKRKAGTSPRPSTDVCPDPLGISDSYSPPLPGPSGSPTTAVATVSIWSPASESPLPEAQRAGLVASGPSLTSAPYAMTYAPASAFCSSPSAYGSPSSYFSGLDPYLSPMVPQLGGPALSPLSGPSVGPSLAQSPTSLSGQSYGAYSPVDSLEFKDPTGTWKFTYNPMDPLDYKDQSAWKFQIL
# Chain of ELF4 (Q99607 whole entry): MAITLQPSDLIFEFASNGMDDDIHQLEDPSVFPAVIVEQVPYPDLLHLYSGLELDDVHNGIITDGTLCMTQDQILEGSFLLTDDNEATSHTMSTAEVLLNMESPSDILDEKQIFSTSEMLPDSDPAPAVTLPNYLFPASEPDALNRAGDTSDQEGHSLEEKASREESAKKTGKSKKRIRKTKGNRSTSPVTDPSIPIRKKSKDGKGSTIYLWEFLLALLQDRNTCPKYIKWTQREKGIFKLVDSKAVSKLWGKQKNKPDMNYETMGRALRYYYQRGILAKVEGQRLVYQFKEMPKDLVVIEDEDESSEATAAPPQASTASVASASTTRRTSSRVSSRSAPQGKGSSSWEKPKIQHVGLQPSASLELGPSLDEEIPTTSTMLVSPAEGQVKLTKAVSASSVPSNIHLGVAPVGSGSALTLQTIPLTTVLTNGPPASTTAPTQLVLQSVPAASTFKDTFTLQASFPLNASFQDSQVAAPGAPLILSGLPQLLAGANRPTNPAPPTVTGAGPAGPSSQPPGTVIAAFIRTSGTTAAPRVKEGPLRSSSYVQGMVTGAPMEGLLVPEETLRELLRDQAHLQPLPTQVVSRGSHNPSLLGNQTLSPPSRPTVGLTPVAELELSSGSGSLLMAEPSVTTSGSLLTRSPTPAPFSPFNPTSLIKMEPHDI
sequence,measurement,setting,value
TTACAT,binding signal,FLI1,"1.3 fold enrichment (6-mer frequency, TF over GST control)"
same,binding signal,ELK1,"1.27 fold enrichment (6-mer frequency, TF over GST control)"
same,binding signal,GABPA,"1.38 fold enrichment (6-mer frequency, TF over GST control)"
same,binding signal,ERG,"1.31 fold enrichment (6-mer frequency, TF over GST control)"
same,binding signal,ELF1,"1.31 fold enrichment (6-mer frequency, TF over GST control)"
same,binding signal,EHF,"1.43 fold enrichment (6-mer frequency, TF over GST control)"
same,binding signal,SPI1,"1.3 fold enrichment (6-mer frequency, TF over GST control)"
same,binding signal,SPIB,"1.3 fold enrichment (6-mer frequency, TF over GST control)"
same,binding signal,ELK3,"1.36 fold enrichment (6-mer frequency, TF over GST control)"
same,binding signal,FEV,"1.3 fold enrichment (6-mer frequency, TF over GST control)"
same,binding signal,ETV5,"1.31 fold enrichment (6-mer frequency, TF over GST control)"
same,binding signal,HSF1,"1.45 fold enrichment (6-mer frequency, TF over GST control)"
same,binding signal,SPIC,"1.34 fold enrichment (6-mer frequency, TF over GST control)"
same,binding signal,ELF4,"1.34 fold enrichment (6-mer frequency, TF over GST control)"
same,binding signal,ELK4,"1.34 fold enrichment (6-mer frequency, TF over GST control)"
same,binding signal,ETV2,"1.43 fold enrichment (6-mer frequency, TF over GST control)"
same,binding signal,ELF3,"1.4 fold enrichment (6-mer frequency, TF over GST control)"
same,binding signal,CRX,"1.81 fold enrichment (6-mer frequency, TF over GST control)"
same,binding signal,ETV1,"1.39 fold enrichment (6-mer frequency, TF over GST control)"
